Bioassay records: PubChem BioAssay, several laboratories
A selection: hits, their analogues and other compounds. The true share with any hit is near 3.3%.
PERK inhibitor: inhibitors of human PERK kinase; inhibition, % at 5.6 µM; Q9NZJ5; CHO PERK-DD fusion, SEAP luminescence translation reporter; 0.17% of 220,000 active; AID 1416;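 active means inhibition above the mean inhibition of all tested compounds plus 3 SD, set separately per screening campaign, cut at about 2.9% in these data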;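 further: PERK kinase domain activated by AP20187 dimerizer at 100 nM; 0% = DMSO with dimerizer and 100% = rapamycin at 8.4 µM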
Target sequence (Q9NZJ5 whole entry, looked up, the tested form may be a part): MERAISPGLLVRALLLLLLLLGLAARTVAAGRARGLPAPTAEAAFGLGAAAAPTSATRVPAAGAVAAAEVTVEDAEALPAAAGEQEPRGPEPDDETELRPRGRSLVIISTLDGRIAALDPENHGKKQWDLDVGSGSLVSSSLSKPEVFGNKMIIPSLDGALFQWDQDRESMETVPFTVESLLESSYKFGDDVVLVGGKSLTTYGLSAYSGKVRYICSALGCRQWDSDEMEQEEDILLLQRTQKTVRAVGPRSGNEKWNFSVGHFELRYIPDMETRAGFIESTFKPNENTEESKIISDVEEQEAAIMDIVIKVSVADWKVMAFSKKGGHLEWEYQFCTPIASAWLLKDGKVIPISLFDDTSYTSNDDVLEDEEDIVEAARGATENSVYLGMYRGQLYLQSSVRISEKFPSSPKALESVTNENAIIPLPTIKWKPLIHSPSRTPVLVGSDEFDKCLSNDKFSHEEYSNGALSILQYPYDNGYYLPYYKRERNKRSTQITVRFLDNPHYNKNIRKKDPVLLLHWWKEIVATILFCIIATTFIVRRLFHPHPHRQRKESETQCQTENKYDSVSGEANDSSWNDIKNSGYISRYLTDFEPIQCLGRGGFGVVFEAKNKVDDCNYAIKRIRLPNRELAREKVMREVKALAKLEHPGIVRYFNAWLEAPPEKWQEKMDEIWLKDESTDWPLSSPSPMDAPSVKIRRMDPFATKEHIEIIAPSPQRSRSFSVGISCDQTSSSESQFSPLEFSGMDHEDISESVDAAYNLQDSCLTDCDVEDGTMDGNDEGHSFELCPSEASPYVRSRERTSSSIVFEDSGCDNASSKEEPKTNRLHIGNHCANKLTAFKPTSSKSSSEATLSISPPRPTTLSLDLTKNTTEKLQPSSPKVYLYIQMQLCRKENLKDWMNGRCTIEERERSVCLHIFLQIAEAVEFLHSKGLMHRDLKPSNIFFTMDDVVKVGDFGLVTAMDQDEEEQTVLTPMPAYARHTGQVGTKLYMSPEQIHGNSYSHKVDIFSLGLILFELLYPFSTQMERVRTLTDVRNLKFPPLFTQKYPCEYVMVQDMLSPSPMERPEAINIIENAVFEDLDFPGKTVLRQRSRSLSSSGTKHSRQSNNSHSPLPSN
WT yeast gro inh: growth inhibition of WT yeast, mitochondrial fusion screen | mitochondrial fusion phenotypic screen, WT strain | inhibition, % at 10 µM | 2.1% of 190,000 active; in the data active means inhibition above about 58%; tested in S. cerevisiae
ROMK mod: human ROMK K+ channel modulation, primary screen; AID 1918; Tet-inducible ROMK, thallium flux fluorescence; actives lie on both sides; 2% of 130,000 active; B-score at 10 µM; P48048;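 active means signal ratio slope over the read window, or its plate-corrected B-score, at least 3 SD from the plate mean, either direction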;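 further: B-score of the F/F0 ratio slope over 7 to 12 s after thallium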
Arbovirus inh: arbovirus infection inhibition; AID 1251; 0.37% of 200,000 active; arbovirus infection cell-based antiviral screen; inhibition, % at 10 µM; in the data active means inhibition above about 30%
ROMK retest: retested hit modulating human ROMK potassium channel. normalized thallium flux (F/F0 slope) at 10 µM. AID 1917. shares compounds with ROMK mod. ROMK thallium flux, fluorescence ratio; hits give low values. 54% of 3,000 active;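 active means Flux at 10 µM at least 3 SD below or above vehicle control mean in one or both replicates; inconclusive means no clear call, values can overlap the other calls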
Starred values were filed as active, the others as inactive; ? = inconclusive; . = not tested or not shown.

SMILES | PERK inhibitor | WT yeast gro inh | ROMK mod | Arbovirus inh | ROMK retest
C[C@H]1[C@H](C)CC[C@]2(C)CC[C@]3(C)C(=CC[C@@H]4[C@@]5(C)CC[C@@H](O)[C@](C)(C(=O)O)[C@@H]5CC[C@]43C)[C@H]12 | . | . | . | . | 0.081
Oc1c(Br)cc(Br)cc1C=Nc1ccc2c(c1)OCO2 | 0 | 16 | 3.4* | -12 | 0.11*
O=C1CCc2ccccc2N1 | 1 | . | . | . | .
CC(=O)N1CCN(c2nc(CC(C)C)c3c(c2C#N)CCC3)CC1 | 0 | -10 | -3.3 | -11 | .
N#CCc1c(C#N)c(N)nc(N2CCN(Cc3ccc4c(c3)OCO4)CC2)c1C#N | 0 | 1 | -5.6* | -8 | 0.048*
C(#CCN1CCOCC1)COCCOC(c1ccccc1)c1ccccc1 | 0 | 13 | 1* | -6 | 0.076
CC(Cc1cccs1)NC(=O)Nc1ccc(Cl)c(Cl)c1 (stereo not drawn) | 0 | 81 | -2.1 | -37 | .
Cc1ccc(C2CC(c3cccs3)=NN2C(=O)c2ccco2)o1 (stereo not drawn) | 1 | 20 | -5.5* | 0 | ?
CCCCNC(=O)C1CCN(S(=O)(=O)c2c(C)noc2/C=C\c2ccc(OC)cc2)CC1 | 0 | -4 | . | -15 | 0.081
CCO[C@@H]1OC(C(=O)NCc2ccccc2)=C[C@H](c2csc3ccccc23)[C@H]1CCCO | -1 | 39 | . | -20 | .
Cc1ccc(N2C(=O)C(F)(F)C2c2ccccc2)cc1 (stereo not drawn) | 0 | 9 | . | 2 | .
Cc1cccn2c(=O)c3cc(C(=O)NCCN4CCOCC4)c(=N)n(CCc4ccccc4)c3nc12 | -1 | 5 | -2.8* | -6 | 0.063*
Cc1cc2ccccc2n1CCNC(=O)c1cccs1 | 1 | 21 | . | 3 | 0.069*
CCCNC(=O)C(=O)NCCC1=CCCCC1 | 2 | -2 | . | 11 | .
c1ccc2c(c1)CCN(c1ncnc3c1[nH]c1ccccc13)C2 | . | 72* | -2.9* | -16 | 0.06*
CC(=O)c1ccc(N2CCN(C(=O)c3cccc(Oc4ccccc4)c3)CC2)cc1 | -1 | 41 | -2 | 2 | 0.081
COc1ccc(-c2noc(CSc3nnc(-c4ccncc4)n3-c3ccc(F)cc3)n2)cc1OC | -1 | 16 | . | 3 | 0.082
CCOc1ccc(C(=O)c2cc([N+](=O)[O-])ccc2N2CCOCC2)cc1 | -2 | -4 | 6.7* | -16 | 0.086
CC(C)Cc1cc(C(=O)N2CCN(C(c3ccccc3)c3ccccc3)CC2)no1 | 1 | 59* | . | -23 | 0.062*
Cc1ccc(S(=O)(=O)NCc2cn3c(C)csc3n2)cc1 | 2 | 0 | . | -1 | .
Cc1cc(C=NCCCO)c(C)n1-c1cc(Cl)ccc1Cl | 0 | -4 | . | 4 | .
CC(C)=NNc1nc2c(c(=O)[nH]c(=O)n2C)n1CCc1ccccc1 | 0 | 0 | -1.7* | 0 | 0.073
Cc1ccc(C)c(-c2csc(N)c2C(=O)OC(C)C)c1 | 1 | 21 | 2.7* | -8 | 0.078
CC(=O)c1cccc(NC(=O)Cc2ccc3c(c2)CCCC3)c1 | 0 | 12 | -1.2 | 16 | .
C=C(C)COc1ccc(-c2[nH]ncc2-c2ccc(OC)c(OC)c2)c(O)c1 | 0 | 6 | 3.8* | -15 | 0.088
SMILES | PERK inhibitor | WT yeast gro inh | ROMK mod | Arbovirus inh | ROMK retest
O=[N+]([O-])c1c(C(Cl)Cl)nn(-c2ccccc2)c1N1CCOCC1 | 0 | -4 | 0.35 | 0 | .
Cc1cc(C(=O)NCc2ccc(S(N)(=O)=O)cc2)ccc1[N+](=O)[O-] | 1 | 8 | -0.16 | 9 | .
CC1Cc2ccccc2N1c1nc(C2CC2)nc2c1nnn2Cc1ccccc1 (stereo not drawn) | 0 | 27 | . | 5 | .
CC1CCc2nc(/C(C#N)=C/c3ccncc3)sc2C1 (stereo not drawn) | 1 | -3 | -0.76 | 7 | .
Cc1ccc(C(=O)/C=C/c2ccc3c(c2)OCO3)o1 | 0 | 5 | . | -8 | .
CCCCOc1ccccc1/C=N/NC(=O)CC#N | 1 | 3 | 0.52 | 6 | .
Cc1ccc(OCC(=O)Nc2cccc(-c3nnc(-c4ccccc4)o3)c2)cc1 | 1 | 41 | . | 0 | 0.079
S=C(Nc1ccccc1)N1CCN(C(=S)Nc2ccccc2)CC1 | 0 | -4 | -13* | -2 | 0.087
O=c1cc2c(nn1Cc1cccc([N+](=O)[O-])c1)-c1ccccc1CC2 | 0 | 26 | -8.3* | 4 | 0.053*
O=C(O)c1ccccc1C(=O)c1ccc(Br)s1 | 2 | -4 | 1 | 9 | .
COc1ccc(NC(=O)/C(C#N)=C/c2ccc(Sc3nncn3C)c([N+](=O)[O-])c2)cc1 | 2 | 7 | -6.5* | -5 | 0.036*
NC(N)=N/N=C/c1ccc2cccc(OCc3ccccc3)c2n1 | -1 | . | -3.7* | . | 0.049*
O=C(NCCCN1CCOCC1)C(Sc1ccccc1)c1ccccc1 (stereo not drawn) | 0 | 0 | . | 5 | .
CNc1c([N+](=O)[O-])cnn1-c1ccc(F)cc1 | 2 | -6 | -0.55 | 2 | .
Cc1onc(-c2ccccc2)c1C(=O)N/N=C/c1cc2c(cc1Cl)OCO2 | 1 | 3 | -0.44 | -9 | .
O=C(N/N=C/c1ccc(Cl)cc1)c1cc(-c2cccnc2)nc2ccccc12 | 1 | 8 | . | -14 | .
COc1cc(/C=C2/C(=O)ON=C2c2ccccc2)ccc1O | 1 | -11 | -6.8* | -1 | 0.044*
Cc1[nH][nH]c(=O)c1C(c1c(C)[nH][nH]c1=O)c1cn(Cc2ccc(Cl)c(Cl)c2)c2ccccc12 | 0 | 71* | . | 15 | 0.056*
O=C(O)CCCCCCC1C(=O)NC(=O)N1CCC(O)C1CCCCC1 (stereo not drawn) | 1 | -13 | 4* | -3 | ?
CC1(C)Cc2c(sc3nc(SCC(=O)NCc4ccco4)n(-c4ccccc4)c(=O)c23)CS1 | 0 | 3 | 1 | 2 | 0.055*
CC(=O)NCC(=O)OC(C)C(=O)Nc1ccc(C(C)=O)cc1 (stereo not drawn) | 0 | 3 | . | 0 | 0.075
CCc1ccc(/C=C2\Oc3c(ccc(O)c3CN3CCN(C)CC3)C2=O)cc1 | -2 | . | -8.1* | . | 0.046*
N#CC1=C(N)N(c2ccccc2)C(c2ccccc2)C1(C#N)C#N (stereo not drawn) | -1 | 2 | -3* | -14 | 0.055*
Cc1c(C(=O)O)oc2ccc(S(=O)(=O)NCc3ccc4c(c3)OCO4)cc12 | 3 | 2 | . | 12 | 0.075
CCCCOC(=O)C1CCC[C@@H](C)N1 (stereo partly drawn) | 1 | -22 | . | 1 | 0.079
CC(C)CCNC(=O)CCc1nnc(COc2ccccc2)o1 | 0 | 4 | 0.94 | 12 | .
Fc1ccc(NCc2nnc(SCc3nnc(-c4ccccc4)o3)n2Cc2ccccc2)cc1 | 0 | 33 | -4.8* | 2 | 0.05*
CCOc1ccc(S(=O)(=O)NCCC(=O)OCC(=O)N2CC(=O)Nc3ccccc32)cc1 | 0 | -15 | 0.82 | 8 | .
Cc1ccc(-c2cc(-c3ccccc3Cl)c(C#N)c(N)n2)o1 | 1 | 2 | . | 22 | .
